Of roughly 8,800 targets only a part is listed; those with a hit were picked by preference. About 0.5% of all pairs of compound and target were hits.
What was measured:
Assay in all cases: log2 fold change, soluble protein after heating vs DMSO (PISA); higher = thermal stabilisation; K562 lysate, 10 uM; active = over 0.2 and 3.5 SD of the protein, either way, in both replicates (recomputed)
[1] = compound: NCC(=O)Nc1ccc(-n2nc(C(F)(F)F)cc2-c2ccc3c(ccc4ccccc43)c2)cc1
How it was run: (§1)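 Dounce homogenisation of K562 pellets in PBS pH 7.4 with 1 mM MgCl2 produced a crude extract, used at 1 mg/mL protein. Exposure to 10 μM compound lasted 30 min, and aliquots were then heated for 3 min across 48°C-58°C, pooled and brought to 0.5% NP-40 at 4°C. The supernatant after 21,000xg for 90 min was quantified by TMTpro 16plex LC-MS/MS with channel sums equalised. Duplicate values are given as log-two fold change in thermal stability relative to solvent controls.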

[2] = compound: O=C(CCCCCCC(=O)Nc1ccccc1)NO [vorinostat]
How it was run: as §1

[3] = compound: O=C(O)c1ccc2c(c1)nc(Nc1cccc(Cl)c1)c1ccncc12 [silmitasertib]
How it was run: as §1

[4] = compound: O=C1NC(=O)C(c2cnc3ccccn23)=C1c1cn2c3c(cc(F)cc13)CN(C(=O)N1CCCCC1)CC2
How it was run: as §1

[5] = compound: c1cn2cc(-c3ccc4cn[nH]c4c3)nc(Nc3ccc(N4CCOCC4)cc3)c2n1 [entospletinib]
How it was run: as §1

Measured: log2 fold change

SLC25A32 (UniProt Q9H2D1)
Chain of UniProt Q9H2D1 (Q9H2D1 whole entry, looked up): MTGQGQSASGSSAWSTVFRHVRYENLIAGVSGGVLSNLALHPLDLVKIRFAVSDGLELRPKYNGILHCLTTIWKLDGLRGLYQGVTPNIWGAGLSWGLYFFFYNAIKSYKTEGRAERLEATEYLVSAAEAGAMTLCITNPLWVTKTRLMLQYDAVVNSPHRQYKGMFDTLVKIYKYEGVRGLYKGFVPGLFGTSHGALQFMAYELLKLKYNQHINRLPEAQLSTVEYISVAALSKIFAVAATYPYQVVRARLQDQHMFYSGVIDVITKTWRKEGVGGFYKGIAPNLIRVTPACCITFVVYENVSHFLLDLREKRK
inactive: [1] 0.053 | [2] 0.23 | [3] -0.008 | [4] 0.046 | [5] 0.033

SKP2 (UniProt Q13309)
inactive: [1] -0.07 | [2] -0.203 | [3] 0.012 | [4] 0.009 | [5] -0.103

SMC2 (UniProt O95347)
inactive: [1] 0.014 | [3] 0.016 | [4] -0.01 | [5] 0.009
active: [2] -0.308

SOX5 (UniProt P35711)
inactive: [1] -0.036 | [2] -0.014 | [3] 0.099 | [4] -0.027 | [5] -0.083

SVIP (UniProt Q8NHG7)
Chain of UniProt Q8NHG7 (Q8NHG7 whole entry, looked up): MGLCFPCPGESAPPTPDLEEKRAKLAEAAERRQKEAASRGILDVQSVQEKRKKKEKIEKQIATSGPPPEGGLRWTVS
inactive: [1] 0.023 | [2] 0.171 | [3] -0.041 | [4] -0.013 | [5] -0.012

STAT2 (UniProt P52630)
active: [2] -0.254
inactive: [1] -0.018 | [3] 0.063 | [4] -0.017 | [5] 0.011

STK36 (UniProt Q9NRP7)
Chain of UniProt Q9NRP7 (Q9NRP7 whole entry, looked up): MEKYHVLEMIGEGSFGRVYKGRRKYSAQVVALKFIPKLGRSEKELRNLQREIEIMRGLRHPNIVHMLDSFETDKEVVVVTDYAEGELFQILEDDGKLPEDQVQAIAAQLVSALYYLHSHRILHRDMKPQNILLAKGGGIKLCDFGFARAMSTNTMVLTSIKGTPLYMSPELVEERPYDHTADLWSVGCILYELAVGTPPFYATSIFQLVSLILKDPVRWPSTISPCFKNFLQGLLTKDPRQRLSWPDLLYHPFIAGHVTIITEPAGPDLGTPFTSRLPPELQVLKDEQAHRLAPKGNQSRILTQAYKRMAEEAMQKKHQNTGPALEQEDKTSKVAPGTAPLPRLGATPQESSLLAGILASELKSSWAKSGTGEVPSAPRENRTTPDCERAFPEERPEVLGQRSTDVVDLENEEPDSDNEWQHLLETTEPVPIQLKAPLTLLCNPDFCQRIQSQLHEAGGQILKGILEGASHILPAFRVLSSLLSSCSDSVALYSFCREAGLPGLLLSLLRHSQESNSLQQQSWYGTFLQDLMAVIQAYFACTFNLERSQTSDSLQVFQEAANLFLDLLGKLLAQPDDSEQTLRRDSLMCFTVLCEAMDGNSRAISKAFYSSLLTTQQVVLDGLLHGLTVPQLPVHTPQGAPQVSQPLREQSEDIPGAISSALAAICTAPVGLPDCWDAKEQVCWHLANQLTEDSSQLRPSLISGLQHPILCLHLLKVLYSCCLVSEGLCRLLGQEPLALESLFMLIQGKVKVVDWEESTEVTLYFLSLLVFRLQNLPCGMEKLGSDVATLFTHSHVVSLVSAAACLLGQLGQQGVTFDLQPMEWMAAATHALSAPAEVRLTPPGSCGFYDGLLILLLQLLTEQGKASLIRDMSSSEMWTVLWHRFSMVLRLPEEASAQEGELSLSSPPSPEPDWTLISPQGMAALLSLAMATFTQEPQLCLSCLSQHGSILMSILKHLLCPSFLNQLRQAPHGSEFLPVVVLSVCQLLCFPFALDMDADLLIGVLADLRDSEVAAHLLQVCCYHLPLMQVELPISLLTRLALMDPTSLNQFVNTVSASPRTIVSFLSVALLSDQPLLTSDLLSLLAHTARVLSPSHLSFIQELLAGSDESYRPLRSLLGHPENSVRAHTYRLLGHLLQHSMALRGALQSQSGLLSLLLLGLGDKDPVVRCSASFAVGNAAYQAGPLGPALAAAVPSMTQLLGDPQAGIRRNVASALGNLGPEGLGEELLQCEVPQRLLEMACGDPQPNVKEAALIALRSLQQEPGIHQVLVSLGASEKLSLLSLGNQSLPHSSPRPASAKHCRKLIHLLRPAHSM
inactive: [1] 0.283 | [2] 0.143 | [3] -0.032 | [4] 0.101 | [5] -0.031

SH3BP5L (UniProt Q7L8J4)
Chain of UniProt Q7L8J4 (Q7L8J4 whole entry, looked up): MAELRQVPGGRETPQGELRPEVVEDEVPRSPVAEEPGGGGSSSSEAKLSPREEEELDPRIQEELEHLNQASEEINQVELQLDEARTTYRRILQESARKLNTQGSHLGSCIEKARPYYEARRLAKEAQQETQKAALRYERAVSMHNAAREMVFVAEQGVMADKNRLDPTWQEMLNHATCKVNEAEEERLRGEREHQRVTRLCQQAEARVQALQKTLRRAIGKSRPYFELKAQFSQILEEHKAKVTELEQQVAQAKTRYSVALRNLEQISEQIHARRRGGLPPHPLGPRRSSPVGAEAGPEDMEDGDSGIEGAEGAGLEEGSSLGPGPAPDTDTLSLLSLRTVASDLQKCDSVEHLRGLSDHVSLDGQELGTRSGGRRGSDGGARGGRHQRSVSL
inactive: [1] -0.003 | [2] -0.025 | [3] -0.068 | [4] 0.051 | [5] 0.009

SORBS3 (UniProt O60504)
active: [2] -0.561
inactive: [1] -0.122 | [3] 0.057 | [4] 0.031 | [5] 0.01

SLC20A1 (UniProt Q8WUM9)
inactive: [1] 0 | [2] 0.062 | [3] -0.05 | [4] 0.021 | [5] 0.064

SPHK1 isoform 2 (UniProt Q9NYA1)
inactive: [1] 0.091 | [2] -0.408 | [3] 0.089 | [4] -0.167 | [5] 0.032

SNW1 (UniProt Q13573)
active: [2] 0.224
inactive: [1] 0.011 | [3] -0.003 | [4] -0.012 | [5] 0.009

STK4 (UniProt Q13043)
inactive: [1] 0.054 | [2] -0.134 | [3] 0.024 | [4] 0.041 | [5] 0.047

SMAD2 (UniProt Q15796)
Chain of UniProt Q15796 (Q15796 whole entry, looked up): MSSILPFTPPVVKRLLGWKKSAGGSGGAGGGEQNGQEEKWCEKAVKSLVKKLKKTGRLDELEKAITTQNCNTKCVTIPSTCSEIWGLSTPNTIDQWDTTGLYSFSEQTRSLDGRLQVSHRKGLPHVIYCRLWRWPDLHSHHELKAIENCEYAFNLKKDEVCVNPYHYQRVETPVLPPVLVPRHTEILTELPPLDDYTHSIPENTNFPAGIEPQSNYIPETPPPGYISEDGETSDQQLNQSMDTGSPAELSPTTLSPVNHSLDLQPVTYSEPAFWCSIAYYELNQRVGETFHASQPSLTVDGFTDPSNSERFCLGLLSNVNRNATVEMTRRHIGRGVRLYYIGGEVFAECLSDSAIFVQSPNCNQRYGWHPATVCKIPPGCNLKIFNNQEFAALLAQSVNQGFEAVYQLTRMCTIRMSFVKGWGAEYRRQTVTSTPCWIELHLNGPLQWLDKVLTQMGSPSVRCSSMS
active: [2] -0.752
inactive: [1] -0.025 | [3] -0.051 | [4] 0.008 | [5] -0.049

TAPT1 (UniProt Q6NXT6)
inactive: [1] 0.023 | [2] 0.09 | [3] 0.007 | [4] 0.023 | [5] 0.001

SPG11 (UniProt Q96JI7)
inactive: [1] -0.001 | [3] 0.062 | [4] 0.04 | [5] -0.098
active: [2] -0.399

SMAD9 (UniProt O15198)
inactive: [1] 0.007 | [3] 0.023 | [4] -0.012 | [5] 0.017
active: [2] -0.436

SLC25A25 isoform 3 (UniProt Q6KCM7)
Chain of UniProt Q6KCM7 (Q6KCM7 whole entry, looked up): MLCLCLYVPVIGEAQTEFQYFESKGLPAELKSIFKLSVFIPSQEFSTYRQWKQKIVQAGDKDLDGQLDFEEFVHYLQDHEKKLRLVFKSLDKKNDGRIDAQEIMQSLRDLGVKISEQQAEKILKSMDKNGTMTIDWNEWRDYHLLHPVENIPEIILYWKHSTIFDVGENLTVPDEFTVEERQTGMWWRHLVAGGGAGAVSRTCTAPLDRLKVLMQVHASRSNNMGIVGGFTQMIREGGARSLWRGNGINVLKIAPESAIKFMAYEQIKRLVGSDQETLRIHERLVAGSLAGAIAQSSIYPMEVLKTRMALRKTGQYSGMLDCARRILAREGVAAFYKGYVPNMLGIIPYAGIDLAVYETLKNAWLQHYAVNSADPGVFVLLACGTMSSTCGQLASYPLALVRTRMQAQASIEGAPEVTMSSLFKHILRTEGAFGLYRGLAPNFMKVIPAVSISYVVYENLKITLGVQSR
inactive: [1] 0.016 | [2] 0.054 | [3] 0.02 | [4] -0.036 | [5] 0.001

TARDBP (UniProt Q13148)
active: [2] -0.44
inactive: [1] 0.044 | [3] 0.086 | [4] -0.268 | [5] -0.027

SKA2 (UniProt Q8WVK7)
Chain of UniProt Q8WVK7 (Q8WVK7 whole entry, looked up): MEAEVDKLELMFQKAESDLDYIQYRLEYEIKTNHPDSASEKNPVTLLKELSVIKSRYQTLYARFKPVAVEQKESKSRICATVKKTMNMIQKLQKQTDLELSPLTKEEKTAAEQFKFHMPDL
active: [2] -0.364
inactive: [1] 0.086 | [3] -0.035 | [4] 0.067 | [5] -0.028

STAU1 (UniProt O95793)
Chain of UniProt O95793 (O95793 whole entry, looked up): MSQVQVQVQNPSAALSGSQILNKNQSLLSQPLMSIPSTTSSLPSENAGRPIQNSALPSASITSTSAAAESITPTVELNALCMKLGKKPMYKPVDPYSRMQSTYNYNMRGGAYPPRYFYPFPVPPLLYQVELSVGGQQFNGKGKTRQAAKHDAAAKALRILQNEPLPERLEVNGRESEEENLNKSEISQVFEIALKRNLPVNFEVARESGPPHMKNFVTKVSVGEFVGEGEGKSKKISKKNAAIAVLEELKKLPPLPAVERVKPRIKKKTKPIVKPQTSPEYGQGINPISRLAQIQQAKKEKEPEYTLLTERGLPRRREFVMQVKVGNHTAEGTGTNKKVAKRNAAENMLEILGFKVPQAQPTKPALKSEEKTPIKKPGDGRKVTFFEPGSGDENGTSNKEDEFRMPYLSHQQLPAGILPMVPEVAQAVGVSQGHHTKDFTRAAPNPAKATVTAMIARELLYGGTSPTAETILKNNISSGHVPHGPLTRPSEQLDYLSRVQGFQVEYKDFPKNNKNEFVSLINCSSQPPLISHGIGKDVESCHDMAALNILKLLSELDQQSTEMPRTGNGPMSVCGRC
inactive: [1] 0.045 | [2] -0.035 | [3] 0.017 | [4] -0.009 | [5] 0.009

SLC25A17 (UniProt O43808)
inactive: [1] 0.021 | [2] 0.015 | [3] -0.026 | [4] -0.033 | [5] -0.027

SLU7 (UniProt O95391)
inactive: [1] 0.208 | [2] 0.012 | [3] -0.037 | [4] 0.046 | [5] -0.024

SMC1B isoform 3 (UniProt Q8NDV3)
Chain of UniProt Q8NDV3 (Q8NDV3 whole entry, looked up): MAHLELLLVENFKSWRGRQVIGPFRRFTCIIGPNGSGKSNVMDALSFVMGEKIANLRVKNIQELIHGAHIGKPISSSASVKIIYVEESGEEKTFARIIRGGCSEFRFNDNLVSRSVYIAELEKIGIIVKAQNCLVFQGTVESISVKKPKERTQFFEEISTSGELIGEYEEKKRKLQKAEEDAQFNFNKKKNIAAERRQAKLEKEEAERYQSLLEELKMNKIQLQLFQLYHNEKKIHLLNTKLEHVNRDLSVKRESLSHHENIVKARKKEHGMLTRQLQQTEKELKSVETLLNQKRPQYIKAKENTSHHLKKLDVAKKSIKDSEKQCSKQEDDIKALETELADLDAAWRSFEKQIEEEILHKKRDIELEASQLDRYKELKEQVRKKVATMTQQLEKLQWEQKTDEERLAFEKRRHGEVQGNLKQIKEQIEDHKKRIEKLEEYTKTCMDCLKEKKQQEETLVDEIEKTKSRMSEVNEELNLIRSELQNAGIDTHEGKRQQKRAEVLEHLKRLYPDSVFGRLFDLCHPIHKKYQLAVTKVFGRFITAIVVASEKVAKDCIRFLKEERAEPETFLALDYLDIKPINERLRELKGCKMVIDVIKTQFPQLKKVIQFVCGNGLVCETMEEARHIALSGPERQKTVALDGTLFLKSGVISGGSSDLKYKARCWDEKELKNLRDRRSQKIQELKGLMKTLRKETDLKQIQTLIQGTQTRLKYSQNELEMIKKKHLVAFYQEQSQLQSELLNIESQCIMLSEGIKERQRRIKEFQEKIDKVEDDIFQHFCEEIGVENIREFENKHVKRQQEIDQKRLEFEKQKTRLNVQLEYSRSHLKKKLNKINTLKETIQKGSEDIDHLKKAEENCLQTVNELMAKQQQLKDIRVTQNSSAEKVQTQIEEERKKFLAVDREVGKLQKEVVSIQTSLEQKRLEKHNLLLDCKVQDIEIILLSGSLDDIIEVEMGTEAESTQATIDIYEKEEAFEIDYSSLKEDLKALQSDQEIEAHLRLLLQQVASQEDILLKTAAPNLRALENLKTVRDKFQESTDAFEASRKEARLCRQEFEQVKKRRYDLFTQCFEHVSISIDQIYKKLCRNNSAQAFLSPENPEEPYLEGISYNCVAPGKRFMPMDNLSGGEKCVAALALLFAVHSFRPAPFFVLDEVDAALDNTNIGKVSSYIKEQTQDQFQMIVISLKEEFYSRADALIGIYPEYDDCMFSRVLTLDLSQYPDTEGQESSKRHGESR
inactive: [1] -0.063 | [2] 0.068 | [3] -0.011 | [4] 0.026 | [5] 0.004

Reference: the supplement of paper PMC10849652
